Measured values: PubChem BioAssay
Calls of active or inactive are those of the source. Unless noted, the rule behind the calls is not given here.

What was measured:
[1] = tested on: Neuropilin-2 / VEGF-C interaction (human); assay: inhibitors of NRP2–VEGF-C binding, biochemical, microplate binding format, z-score (AID 743281); details: microplate NRP2/VEGF-C binding assay; stronger effect = lower value
[2] = modulation of C. elegans fzo-1 (AID 1259413);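 note: fzo-1 mutant C. elegans worms in liquid wells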; details: C. elegans fzo-1 modulator screen, mean read-out; stronger effect = higher value
[3] = differential killing of epithelial or mesenchymal cells, primary screen, imaging, PC-3E GFP, TEM4-18 mCherry, co-culture (AID 1345086;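 active = compounds killing one labelled cell type while sparing the other, by normalised counts and ratio limits, not self-fluorescent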;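 for all read-outs here: cells exposed to compound for 72 h before imaging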;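 for red/green cell ratio (normalised): normalised mesenchymal count divided by normalised epithelial count so high means epithelial killing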); details: imaging cell counts, at 1 µM; for red/green cell ratio (normalised): actives lie on both sides, counts scaled to control wells, 1 = unselective
[4] = liver-stage malaria parasite growth inhibition, primary screen, cell-based, HepG2, luciferase luminescence, HepG2 viability (AID 624349; in the data active = parasite load remaining mostly below about 12%, no sharp cut-off; inactive = mostly above about 10%;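 note: 100% = mean of DMSO negative control wells on the same plate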); details: P. berghei liver stage in HepG2, luciferase luminescence, concentration not given here; parasite load remaining: stronger effect = lower value; viability: measured here: HepG2 viability without parasites
[5] = Cy5 fluorescence interference with SSB-bound oligo, artefact control for HCV NS3 helicase inhibitor project, biochemical, NIH Clinical Collection, E. coli SSB (AID 743268)
[6] = tested on: Hepatitis C virus NS3 helicase; assay: HCV NS3 helicase inhibitors, primary screen, biochemical, fluorescence polarization, NIH Clinical Collection (AID 743270); details: NS3 helicase binding to Cy5-dT15 DNA, stronger effect = higher value, concentration not given here
[7] = molecular target: Single-stranded DNA-binding protein (Escherichia coli (strain K12)) (UniProt P0AGE0); assay: E. coli SSB displacement from DNA, counter-screen for HCV NS3 helicase inhibitor project, biochemical, fluorescence polarization, NIH Clinical Collection (AID 743271; in the data active = inhibition above about 28%); details: stronger effect = higher value, concentration not given here
[8] = fluorescence interference in NS3h assay format, artefact control for HCV NS3 helicase inhibitor project, biochemical, NIH Clinical Collection (AID 743272); details: fluorescence interference counterscreen, stronger effect = lower value;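 note: HCV NS3 helicase with a Cy5 labelled single stranded DNA probe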
[9] = measured here: epithelial PC-3E GFP cell survival
[10] = measured here: mesenchymal TEM4-18 mCherry cell survival

For CC12C=CC(=O)C=C1CC[C@@H]1[C@@H]2[C@@H](O)CC2(C)[C@H]1CC[C@]2(O)C(=O)COC(=O)CCC(=O)O (stereo partly specified), the outcome [1] was “inactive” and the mean signal [2] was 283 (inactive).
For C=C1/C(=C\C=C2/CCCC3(C)[C@@H]([C@H](C)CCCC(C)(C)O)CC[C@@H]23)C[C@@H](O)C[C@@H]1O (stereo partly specified), the outcome [1] was “inactive” and the mean signal [2] was 260 (inactive).
With C=CC1=C(C(=O)O)N2C(=O)[C@@H](NC(=O)/C(=N/OCC(=O)O)c3csc(N)n3)[C@H]2SC1 the outcome [1] was “inactive” and the mean signal [2] was 257 (inactive).
In the case of CC12CC[C@@H]3c4ccc(O)cc4CC[C@H]3[C@@H]1CC[C@@H]2O (stereo partly specified), the outcome [1] is reported as “inactive” and the mean signal [2] is reported as 233 (inactive).
In the case of CCOC(=O)O[C@]1(C(=O)COC(=O)CC)CCC2C3CCC4=CC(=O)C=C[C@]4(C)C3[C@@H](O)C[C@@]21C (stereo partly specified), the red/green cell ratio (normalised) [3] is reported as 0.87 (inactive), the normalised cell number [3, 9] is reported as 1.29 and the normalised cell number [3, 10] is reported as 1.13.
For CC(C)(C)NC(=O)[C@H]1CC[C@H]2[C@@H]3CC[C@H]4NC(=O)C=CC4(C)[C@H]3CCC12C (stereo partly specified), the outcome [1] was “inactive” and the mean signal [2] was 247 (inactive).
For Nc1ccc(Oc2ccccc2)cc1, the red/green cell ratio (normalised) [3] was 0.95 (inactive), the normalised cell number [3, 9] was 0.99 and the normalised cell number [3, 10] was 0.94.
For C=C1[C@@H](C)C2[C@H](Cc3c[nH]c4ccccc34)NC(=O)[C@]23C(=O)/C=C/[C@H](O)C(=O)/C(C)=C/[C@@H](C)C/C=C/[C@H]3[C@@H]1O (stereo partly specified), the red/green cell ratio (normalised) [3] was 1.13 (inactive), the normalised cell number [3, 9] was 0.96 and the normalised cell number [3, 10] was 1.08.
In the case of CC(=O)[C@H]1CC[C@H]2[C@@H]3CCC4=CC(=O)CCC4(C)[C@H]3CCC12C (stereo partly specified), the outcome [1] is reported as “inactive” and the mean signal [2] is reported as 279 (inactive).
With CC#C[C@]1(O)CC[C@H]2[C@@H]3CCC4=CC(=O)CCC4=C3[C@@H](c3ccc(N(C)C)cc3)CC21C (stereo partly specified) the outcome [1] was “inactive” and the mean signal [2] was 225 (inactive).
For COc1cc(CNC(=O)CCCC/C=C\C(C)C)ccc1O, the parasite load remaining [4] was 83.7% (inactive), the viability [4] was 75.2% and the fluorescence ratio [5] was 0.95 (inactive). For the same compound, the inhibition [6] was -6.73% (inactive), the inhibition [7] was 1.44% (inactive) and the fluorescence ratio [8] was 0.9 (inactive). The z-score [1] was 1.86 (inactive) and the mean signal [2] was 250 (inactive).
In the case of CC12CCC(=O)C=C1CC[C@@H]1[C@@H]2[C@@H](O)CC2(C)[C@@H](C(=O)CO)CC[C@@H]12 (stereo partly specified), the outcome [1] is reported as “inactive” and the mean signal [2] is reported as 250 (inactive).
With C/C=C/C1=CC(=O)[C@H](O)[C@H]1O the red/green cell ratio (normalised) [3] was 1.04 (inactive), the normalised cell number [3, 9] was 1.04 and the normalised cell number [3, 10] was 1.07.
For O=C(O)c1cn(C2CC2)c2cc(N3CCN(c4ncncn4)CC3)c(F)cc2c1=O, the red/green cell ratio (normalised) [3] was 1.22 (inactive), the normalised cell number [3, 9] was 0.88 and the normalised cell number [3, 10] was 1.08.
For OC[C@H]1O[C@@H](n2cnc3c(N[C@H]4CCC[C@@H]4O)ncnc32)[C@@H](O)C1O (stereo partly specified), the parasite load remaining [4] was 54.4% (inactive), the viability [4] was 67.3% and the fluorescence ratio [5] was 1.01 (inactive). The inhibition [6] was -1.09% (inactive), the inhibition [7] was -2.76% (inactive) and the fluorescence ratio [8] was 0.98 (inactive). For the same compound, the z-score [1] was -0.495 (inactive) and the mean signal [2] was 261 (inactive).
In the case of O=C1N[C@H](C(=O)O)CS1, the parasite load remaining [4] is reported as 95.8% (inactive), the viability [4] is reported as 70.6% and the fluorescence ratio [5] is reported as 1.02 (inactive). For the same compound, the inhibition [6] was -3.56% (inactive), the inhibition [7] was -3.18% (inactive) and the fluorescence ratio [8] was 0.96 (inactive). For the same compound, the z-score [1] was -0.587 (inactive) and the mean signal [2] was 242 (inactive).
With C[C@@H]1CC[C@@]2(OC1)O[C@H]1CC3C4CC[C@H]5C[C@@H](O)CC[C@]5(C)C4CC[C@]3(C)[C@H]1[C@@H]2C (stereo partly specified) the red/green cell ratio (normalised) [3] was 0.88 (inactive), the normalised cell number [3, 9] was 1.17 and the normalised cell number [3, 10] was 1.03.
In the case of CNC1C(O[C@@H]2OC(CO)C(N)[C@H](O)C2O)OC2CC(N)[C@@H](OC3C(N)C[C@@H](N)C(O)[C@H]3O)OC2C1O (stereo partly specified), the red/green cell ratio (normalised) [3] is reported as 1.2 (inactive), the normalised cell number [3, 9] is reported as 0.92 and the normalised cell number [3, 10] is reported as 1.1.
With C#C[C@]1(O)CC[C@H]2[C@@H]3CCc4cc(O)ccc4[C@H]3CCC21C (stereo partly specified) the outcome [1] was “inactive” and the mean signal [2] was 242 (inactive).
In the case of CO[C@@]1(NC(=O)C2SC(=C(C(N)=O)C(=O)O)S2)C(=O)N2C(C(=O)O)=C(CSc3nnnn3C)CSC21 (stereo partly specified), the red/green cell ratio (normalised) [3] is reported as 0.96 (inactive), the normalised cell number [3, 9] is reported as 1.21 and the normalised cell number [3, 10] is reported as 1.17.
For C/C=C1/[C@H]2C=C(C)C[C@]1(N)c1ccc(=O)[nH]c1C2, the outcome [1] was “inactive” and the mean signal [2] was 229 (inactive).
For CC[C@H]1OC(=O)[C@H](C)C(=O)[C@H](C)[C@@H](O[C@@H]2O[C@H](C)C[C@H](N(C)C)[C@H]2O)[C@](C)(OC)C[C@@H](C)C(=O)[C@H](C)[C@@H]2N(CCCCn3cnc(-c4cccnc4)c3)C(=O)OC21C (stereo partly specified), the outcome [1] was “inactive” and the mean signal [2] was 205 (inactive).
With C=C1/C(=C\C=C2/CCCC3(C)[C@@H]([C@H](C)/C=C/[C@@H](O)C4CC4)CC[C@@H]23)C[C@@H](O)C[C@@H]1O (stereo partly specified) the outcome [1] was “inactive” and the mean signal [2] was 277 (inactive).
For CC(CC(=O)N1C(=S)SC[C@@H]1c1ccccc1)N1C(=S)SC[C@@H]1c1ccccc1 (stereo partly specified), the red/green cell ratio (normalised) [3] was 0.88 (inactive), the normalised cell number [3, 9] was 1.18 and the normalised cell number [3, 10] was 1.04.
For CC(=O)O[C@H]1C[C@@H]2CC[C@@H]3[C@H](CCC4(C)[C@H]3C[C@H]([N+]3(C)CCCCC3)[C@@H]4OC(C)=O)C2(C)C[C@@H]1N1CCCCC1 (stereo partly specified), the outcome [1] was “inactive” and the mean signal [2] was 285 (inactive).
In the case of C#C[C@]1(O)CC[C@H]2[C@@H]3CCc4cc(OC)ccc4[C@H]3CCC21C (stereo partly specified), the outcome [1] is reported as “inactive” and the mean signal [2] is reported as 241 (inactive).
In the case of CC(=O)OC12CO[C@@H]1C[C@H](O)[C@@]1(C)C(=O)[C@H](O)C3=C(C)[C@@H](OC(=O)[C@H](O)[C@@H](NC(=O)OC(C)(C)C)c4ccccc4)CC(O)([C@@H](OC(=O)c4ccccc4)[C@H]21)C3(C)C (stereo partly specified), the outcome [1] is reported as “inactive” and the mean signal [2] is reported as 256 (inactive).
